We go through 22 compounds from PubChem BioAssay AID602405 (Broad Institute, 2012).

As usually defined, the inhibition is the change of the read-out against control, counted positive when it falls.

Each structure is given as a SMILES string. The whole screen tested about 360,000 compounds, of which about 350 (0.097%) were called active. What follows is part of a selection rich in actives, with near analogues and random picks from the rest. Values without a mark were called inactive. Cut-off read from the data, not from the text of the source: active = inhibition above about 16% (passing the limit was not always enough); inconclusive = no clear call, values can overlap the other calls; inactive = below that.

The subject of the assay is UDP-N-acetylbacillosamine N-acetyltransferase PglD (Campylobacter jejuni). Description: blockers of PglD enzyme activity – biochemical, DTNB colorimetric, single point, primary screen (AID 602405). As to conditions: purified PglD enzyme, DTNB colorimetric CoA detection; at 12.5 µM; active compounds read high.
Take `CCCNC(=O)N(C)C[C@@H]1Oc2cc(-c3ccccc3)ccc2S(=O)(=O)N([C@H](C)CO)C[C@H]1C`: the inhibition was 3.76%.
For the compound `Cc1noc(C)c1NC(=O)N(C)C[C@@H]1Oc2ccc(NC(=O)Nc3ccc4c(c3)OCO4)cc2C(=O)N([C@H](C)CO)C[C@H]1C`, the inhibition is -1.03%.
Under `Cc1ccc(C(=O)N/C(=C/c2cccnc2)C(=O)O)cc1` stands -2.85%.
In the case of `Cc1ccc(S(=O)(=O)NCC[C@H]2CC[C@H](NC(=O)c3ccccn3)[C@@H](CO)O2)cc1`, the inhibition was 1.02%.
Turning to `Cc1ccc(S(=O)(=O)NCCC(=O)NCc2ccc(Cl)cc2)cc1C`, the inhibition is -81.7%.
Regarding `CO[C@@H]1CN(C)C(=O)c2cc(NC(=O)C3CCC3)ccc2OC[C@H](C)N(Cc2nccs2)C[C@H]1C`, the inhibition was 0.477%.
Under `C/C=C/c1ccc2c(c1)O[C@H](CN(C)C(C)=O)[C@H](C)CN([C@H](C)CO)S2(=O)=O` stands -0.698%; under `COc1ccccc1CNC(=O)C[C@@H]1CC[C@@H]2[C@@H](COc3ccc(NC(=O)Nc4ccc(F)c(F)c4)cc3C(=O)N2C)O1`, 0.834%.
Under `CN1C(=O)c2cc(NC(=O)C3CCCCC3)ccc2OC[C@H]2O[C@@H](CC(=O)NC3CCCC3)CC[C@@H]21` stands -4.23%.
The result for `Cc1ccc(CN(CC(=O)NCC2CCCO2)S(=O)(=O)c2ccc(C)cc2)cc1` (stereo unspecified) reads -1.95%.
On to `O=C([C@H]1[C@H](CO)[C@H]2Cn3c(cccc3=O)[C@@H]1N2Cc1cocn1)N1CCCCC1`, for which the inhibition was -0.522%.
Under `CC(C)C#Cc1ccc([C@@H]2[C@H]3CN(C(=O)NC(C)C)CCCCN3[C@H]2CO)cc1` stands 1.97%; under `C[C@@H]1CN([C@H](C)CO)S(=O)(=O)c2ccc(C#Cc3ccccc3F)cc2O[C@@H]1CN(C)C(=O)c1ccc2c(c1)OCO2`, -1.88%; under `COc1ccc(NC(=O)N(C)C[C@H]2OCCCC[C@@H](C)Oc3ccc(NC(=O)NC4CCCCC4)cc3C(=O)N([C@@H](C)CO)C[C@H]2C)cc1`, 4.17%.
Under `CCCC#Cc1cnc2c(c1)C(=O)N([C@H](C)CO)C[C@H](C)[C@H](CN(C)C(=O)Cc1ccncc1)O2` stands 0.18%; under `O=C(C[C@@H]1CC[C@H]2[C@@H](COC[C@@H](O)CN2C(=O)Nc2ccc(Cl)cc2)O1)NC1Cc2ccccc2C1`, 2.05%.
Under `Cc1noc(C)c1S(=O)(=O)Nc1ccc2c(c1)CC(=O)N([C@@H](C)CO)C[C@@H](C)[C@H](CN(C)C)O2` stands -1.66%; under `CS(=O)(=O)Nc1ccc2c(c1)[C@H]1C[C@@H](CC(=O)NCCc3ccccc3)O[C@@H](CO)[C@H]1O2`, 1.04%; under `CC=Cc1ccc2n(c1=O)C[C@@H]1[C@@H](CO)[C@H](C(=O)N3CCCCC3)[C@H]2N1C(=O)C1CCC1` (mixture of isomers), 2.61%.
As for `Cc1noc(C)c1NC(=O)Nc1ccc2c(c1)CC(=O)N([C@H](C)CO)C[C@H](C)[C@H](CN(C)C(=O)NC(C)C)O2`, the inhibition was 2.55%.
The result for `COc1ccc(S(=O)(=O)Nc2ccc3c(c2)C(=O)N([C@H](C)CO)C[C@@H](C)[C@H](CN(C)S(=O)(=O)c2ccc(C)cc2)O3)cc1` reads 4.85%; that for `O=C(C[C@@H]1CC[C@@H]2[C@H](COC[C@H](O)CN2Cc2cccc(F)c2)O1)NCc1ccncc1`, -0.388%.
